FXN GAA850 act: FXN promoter activators, primary screen, cell-based, luciferase luminescence, HEK293 lucGAA850; actives 0.56% (n = 360,000); HEK293 lucGAA850 FXN promoter luciferase reporter, 24 h; percent of 10 µM SAHA response; activation, % at 6 µM;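 active = activation above the average of all compounds screened plus 3 SD, cutoff fixed separately per campaign, cut at about 7.5% in these data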;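 also: 0% = DMSO wells and 100% = 10 µM SAHA wells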
hcDAF-12 act: H. contortus DAF-12 nuclear receptor activators, primary screen, cell-based, luminescence, HEK293, lit1-tk-luc reporter; activation, % at 6.8 µM; HEK293 hcDAF-12 lit1-tk-luc reporter; 0% DMSO, 100% Δ7-dafachronic acid; actives 1.4% (n = 370,000);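 active = activation above the mean of all tested compounds plus 3 SD, cut at about 5.5% in these data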;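 also: 100% = response to 3 µM Δ7-dafachronic acid high control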
DAX1 inh-1: DAX1 (NR0B1) inhibitors on StAR promoter, primary screen, cell-based, luminescence, SF-1 (NR5A1), full-length DAX-1 | HEK293T StAR-luciferase reporter, SF-1/DAX-1 repression relief | inhibition, % at 6.8 µM | actives 1.1% (n = 370,000) | AID 652010, 2013;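 active = inhibition above the mean over all tested compounds plus 3 SD, cut at about 3.6% in these data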;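 also: 0% = DAX-1 cells with DMSO and 100% = cells lacking DAX-1 with DMSO; higher inhibition means more luminescence from relief of DAX-1 repression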
ssDAF-12 act: S. stercoralis DAF-12 nuclear receptor activators, primary screen, cell-based, luminescence, HEK293, GRIP1 co-expression, lit1-tk-luc; HEK293 ssDAF-12/GRIP1 lit1-tk-luc reporter; % of 3 µM dafachronic acid response; activation, % at 6.8 µM; actives 1% (n = 370,000); AID 652126, 2013;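 active = activation above the mean over all tested compounds plus 3 SD, cut at about 0.9% in these data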;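 also: 0% = DMSO-only wells and 100% = 3 µM delta7-dafachronic acid wells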
hgDAF-12 ag: H. glycines DAF-12 receptor agonists, primary screen, cell-based, luminescence, HEK293, GAL4 fusion, UAS-luciferase; Nuclear hormone receptor DAF-12 (Heterodera glycines), GAL4 fusion; HEK293 GAL4-hgDAF12 UAS-luciferase reporter, agonist luminescence; normalized to butyrate control; activation, % at 6.8 µM; actives 1.8% (n = 370,000); AID 687014, 2013;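 active = activation above a cutoff set at the mean of all screened compounds plus 3 SD, cut at about 10% in these data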;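 also: 0% = DMSO wells and 100% = sodium butyrate wells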
DAX1 inh-2: DAX1 (NR0B1) inhibitors, primary screen, cell-based, HEK293, Gal4-DAX1, luciferase luminescence | actives 0.99% (n = 340,000) | inhibition, % at 6.75 µM | HEK293 Gal4-DAX1 luciferase reporter | AID 504766, 2011;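 active = inhibition above the mean over all tested compounds plus 3 SD, cut at about 4.2% in these data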;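 also: 0% = DAX1-transfected cells with DMSO and 100% = empty-vector control cells with DMSO; inhibition shows as a rise in luminescence from relieved DAX1 repression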
Target sequence (P51843 207-470 limits assumed): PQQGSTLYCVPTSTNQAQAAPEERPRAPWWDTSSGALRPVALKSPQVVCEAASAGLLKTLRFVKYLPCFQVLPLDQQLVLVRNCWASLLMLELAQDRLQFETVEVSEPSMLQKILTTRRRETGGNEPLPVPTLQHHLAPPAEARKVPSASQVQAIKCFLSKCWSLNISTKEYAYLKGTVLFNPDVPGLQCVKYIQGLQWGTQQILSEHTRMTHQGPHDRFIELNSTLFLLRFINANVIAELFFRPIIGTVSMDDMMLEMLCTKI
LXRb hcDAF ctr: LXR agonists, Gal4 luciferase reporter, confirmation, counter-screen for hcDAF-12 agonist project, cell-based, luminescence, HEK293, H. contortus campaign. HEK293 Gal4-LXR tk-luc reporter, 24 h; normalized: DMSO 0%, positive control 100%. activation, % at 6.8 µM. 3,400 tested, under 10 active. shares compounds with hcDAF-12 act;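 active = mean percent activation of the reporter above a cutoff set as the average over tested compounds plus their standard deviation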
Target sequence (P55055 whole entry, looked up, the tested form may be a part): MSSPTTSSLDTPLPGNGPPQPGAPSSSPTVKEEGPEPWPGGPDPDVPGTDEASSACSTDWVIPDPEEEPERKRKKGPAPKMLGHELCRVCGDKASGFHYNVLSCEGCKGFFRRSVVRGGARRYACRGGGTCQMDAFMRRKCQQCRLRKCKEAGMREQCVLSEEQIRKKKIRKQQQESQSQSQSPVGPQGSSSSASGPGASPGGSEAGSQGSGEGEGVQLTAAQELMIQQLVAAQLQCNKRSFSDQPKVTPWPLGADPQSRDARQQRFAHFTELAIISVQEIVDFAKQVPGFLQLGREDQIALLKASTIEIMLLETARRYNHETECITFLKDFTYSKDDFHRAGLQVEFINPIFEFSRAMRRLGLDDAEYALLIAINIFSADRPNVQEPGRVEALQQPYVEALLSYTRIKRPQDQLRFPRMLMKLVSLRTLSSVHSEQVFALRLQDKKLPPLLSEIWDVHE
hcDAF12 ag: H. contortus DAF-12 receptor agonists, confirmation, cell-based, luminescence, HEK293, lit1-tk-luc, triplicate; AID 743032, 2013; shares compounds with hcDAF-12 act; activation, % at 6.8 µM; actives 61% (n = 3,400); HEK293 hcDAF-12 lit1-tk-luc reporter; % of Δ7-dafachronic acid response;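 active = mean activation across triplicate tests above the threshold derived from the earlier primary screen, cut at about 5.5% in these data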;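 also: 0% = DMSO only wells and 100% = 3 µM Δ7-dafachronic acid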
Active calls of the source: *; · = no result given. A selection: hits, their analogues and other compounds. The true share with any hit is near 4.5%.

SMILES | FXN GAA850 act | hcDAF-12 act | DAX1 inh-1 | ssDAF-12 act | hgDAF-12 ag | DAX1 inh-2 | LXRb hcDAF ctr | hcDAF12 ag
COc1ccc(C(=O)c2ccccc2)c(O)c1 | 2.8 | -0.9 | -0.4 | -1.3 | 1.0 | 0.7 | · | ·
O=C(CCCCCN1C(=O)c2ccccc2C1=O)Nc1ccc2c(c1)OCCO2 | -1.4 | -2.2 | -1.1 | -0.9 | -0.1 | -1.8 | · | ·
C=CCOC(=O)N1CCC(NS(=O)(=O)c2ccc3c(c2)CCN3C(C)=O)CC1 | · | -1.9 | -1.8 | -1.3 | -2.0 | · | · | ·
CCN(CC)S(=O)(=O)c1ccc2c(c1)N(CC(=O)Nc1ccc(NC(C)=O)cc1)C(=O)CO2 | -0.1 | 6.8* | 0.1 | -0.3 | -0.6 | 3.3 | -0.3 | 1.4
O=C(Cn1cc(SCc2cccc(Cl)c2)c2ccccc21)N1CCOCC1 | 5.5 | 7.8* | 0.7 | -0.3 | 5.9 | 0.7 | 0.3 | 3.2
Cc1ccc(S(=O)(=O)N2CCOCC2)cc1C(=O)Nc1nc2ccccc2[nH]1 | 2.2 | 7.9* | 2.2 | -0.1 | 3.1 | 0.3 | -0.1 | 5.4
N#Cc1cccc(NC(=O)c2cc(C3CCCCN3C(=O)c3cccs3)on2)c1 (configuration not stated) | 0.8 | -1.6 | -1.0 | -1.1 | 0.5 | · | · | ·
CN(C)c1ccc(NC(=O)CCN2C(=O)c3cccc([N+](=O)[O-])c3C2=O)cc1 | 0.7 | 7.0* | 0.3 | -0.4 | 0.2 | 1.3 | -0.1 | 1.3
Cc1ccc([C@H](C)NC(=O)C2=C(N)N(S(=O)(=O)c3ccc(C)cc3)C(C(=O)c3ccccc3)C2c2ccccc2Cl)cc1 (some centres not stated) | · | -1.8 | · | -1.6 | -4.2 | · | · | ·
CC(C)(C)C(=O)CN1C(=O)NC2(CCOc3ccccc32)C1=O (configuration not stated) | -0.7 | 8.0* | 3.7* | 0.2 | 4.5 | 1.4 | -0.3 | 4.3
S=C1NCN(Cc2cccnc2)CN1 | -0.1 | 0.0 | 0.1 | -2.0 | -1.4 | · | · | ·
CC1CCCCN1CCCNC(=O)c1ccc(N2CCCC2=O)cc1 (configuration not stated) | 0.1 | 8.6* | 1.0 | -1.3 | 2.1 | 1.0 | -0.3 | 0.1
CCOC(=O)CCCNC(=O)OC1CC2CC1[C@H]1CCCCN1[C@H]2Cc1ccccc1 (some centres not stated) | · | -1.0 | 0.5 | -0.5 | -3.7 | · | · | ·
Cc1cccc(C)c1N/C=C/c1onc(C)c1[N+](=O)[O-] | 4.0 | 0.0 | -0.1 | -1.1 | -2.3 | -0.2 | · | ·
Cc1ccc(NC(=O)C2Oc3ccccc3OC2C)cc1 (configuration not stated) | 3.3 | 9.1* | 0.0 | 0.4 | 2.1 | 0.3 | -0.1 | 6.9*
CCN(CC)C(=O)Cn1c2ccccc2c2nc3n(c(=O)c21)CCS3 | · | -0.1 | · | -0.5 | -1.6 | · | · | ·
Cc1sc(NC(=O)/C=C/c2ccc(C(C)C)cc2)c(C#N)c1C | -2.7 | -0.5 | -0.6 | -0.5 | 1.0 | 2.0 | · | ·
Oc1ccc(Cl)cc1-c1cc(-c2ccco2)[nH]n1 | 0.8 | 7.6* | 0.6 | -0.4 | 9.1 | 0.5 | -0.1 | 3.1
C/C(=N\NC(=O)CSc1nnc(-c2ccccc2)n1-c1ccc(C)cc1)c1ccc(-c2ccccc2)cc1 | · | -1.8 | 0.4 | -1.3 | -0.8 | · | · | ·
O=[N+]([O-])c1ccccc1CSc1nc2ccccc2o1 | 3.5 | 6.7* | 1.4 | 0.4 | 5.9 | -0.6 | 0.3 | 2.7
COC(=O)c1nn(-c2ccccc2)c(=O)cc1O | 4.6 | -0.5 | 0.3 | -0.8 | -0.2 | -0.9 | · | ·
O=C(OC12CCCN(C1)/C(=C/c1cccc(Cl)c1)C2)c1cccc(F)c1 (configuration not stated) | · | -2.5 | 0.3 | -1.4 | -1.5 | · | · | ·
CC(C)C[C@H]1COc2cccc(F)c2S(=O)(=O)N1Cc1cn(CCC2OCCO2)nn1 | · | -2.6 | 0.6 | -1.6 | -1.6 | · | · | ·
CN(/N=C/c1ccc2c(c1)OCO2)c1ccccc1 | 5.1 | 9.1* | 2.9 | -0.5 | 11.2* | 0.7 | 1.2 | 3.7
O=[N+]([O-])c1cc(-c2ccc(C(=S)N3CCOCC3)o2)ccc1Cl | 4.0 | 5.3 | 0.5 | 0.3 | 0.8 | 0.7 | · | ·
SMILES | FXN GAA850 act | hcDAF-12 act | DAX1 inh-1 | ssDAF-12 act | hgDAF-12 ag | DAX1 inh-2 | LXRb hcDAF ctr | hcDAF12 ag
COc1ccc(OC)c(C(=O)Nc2c(O)ccc3ccccc23)c1 | 1.1 | 7.0* | -0.1 | -0.3 | 1.5 | -0.7 | 0.1 | 6.1*
CCOc1[nH]n(-c2ccccc2)c(=O)c1C=Nc1ccc(C(=O)OC)cc1 | -1.3 | 7.6* | 0.3 | -1.1 | 2.6 | 0.7 | -0.4 | -0.9
CC(=O)Nc1ccc(Cl)cc1-c1ccccc1 | -1.0 | 1.4 | -0.1 | -1.1 | 0.3 | -1.0 | · | ·
C/C(=N/N=C(/C)c1cccs1)c1cccs1 | 6.4 | 8.3* | 1.1 | 1.1* | 15.7* | 6.1* | 1.0 | 11.0*
COc1ccc(-c2nc3c4ccccc4ccn3c2Cc2ccccc2)cc1OC | · | 11.3* | -1.1 | 2.8* | 8.4 | · | 0.3 | 9.9*
C(#CC1=CCCCC1)CNCc1ccccc1 | · | 0.0 | -0.5 | -1.2 | -0.6 | · | · | ·
COc1ccc(C(c2c(C)[nH]n(-c3ccccc3)c2=O)c2c(C)[nH]n(-c3ccccc3)c2=O)cc1OC | 1.4 | 7.5* | -0.6 | -1.0 | 0.1 | 0.1 | -0.4 | 0.9
Cc1ccc(NC(=O)C2=C(O)CCn3c2nc2ccccc23)cc1 | 1.4 | 8.9* | -0.4 | 1.9* | 3.9 | 1.3 | 0.1 | 4.8
Cc1cccn2cc(-c3c[nH]c4ccccc34)nc12 | 5.5 | 6.9* | 3.2 | 0.9* | 12.5* | 4.8* | 0.6 | 10.0*
O=C(N/N=C\c1cn(-c2ccccc2)nc1-c1ccccc1)c1ccc(Br)o1 | 2.9 | 9.4* | -0.5 | -0.2 | 4.6 | -0.9 | 0.0 | 3.9
CCCCCNC(=O)C(c1ccncc1)n1c(=O)c(-c2cc3ccccc3[nH]2)nc2ccccc21 (configuration not stated) | · | 9.2* | 4.3* | 0.9* | 8.4 | · | 0.3 | 9.9*

Source: PubChem BioAssay
